Experimental data as given in PubChem BioAssay (NCATS).
Several values for one entry are separate records, joined by “and”; a condition that tells them apart may be missing. Identical values can stand only once. Records with an inconclusive call do not appear. Entries that show only a call come without a potency. Where a structure was tested more than once in an assay, its records may differ in their call. Activity calls are given as the source filed them. Unless noted, calls come from the whole dose curve; as a rule, active = well fitted curve in the direction sought with a large enough effect; inconclusive = small, poorly fitted or top-dose-only effect, or another doubt; inactive = no such curve, though single readings can be large; an effect the other way counts as inactive or inconclusive.

Columns and labels:
[1] = High Content Imaging Cell-Based qHTS for Inhibitors of the mTORC1 Signaling Pathway in MEF Cells (AID 2667);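 note: Tsc2-/- p53-/- MEFs stably re-expressing wild-type Tsc2 exposed 24 h; series mostly up to about 38 µM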
In short: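 Fixed-cell imaging of phospho-S6 (Ser235/236, Alexa-488) after 24 hrs of compound treatment at 37 degree Celsius. Signal was normalized to Hoechst, and thresholds from the highest and lowest wells split cells into % active versus % non-active.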

[2] = Cytometry Cell-Based qHTS for Inhibitors of the mTORC1 Signaling Pathway in MEF cells (AID 2668);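 note: Tsc2-/- p53-/- mouse embryonic fibroblasts stably re-expressing wild-type Tsc2; percent cells positive for phospho-rpS6 Ser235/236 relative to propidium iodide stain; series mostly up to about 38 µM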
In short: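 Read-out: phospho-rpS6 Ser235/236 immunofluorescence normalized to propidium iodide intensity, scored as % active cells against a rapamycin (7.5 nM) threshold. Cells: Tsc2-/-, p53-/- MEFs stably expressing WT Tsc2, compound-treated 24 hrs at 37 degree Celsius.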

[3] = Validation screen for small molecules that induce DNA re-replication in MCF 10A normal breast cells (AID 463097); note: nearly all actives have a fitted effect of over 60% in size; note: potency is the fitted concentration of half-maximal effect
In short: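 250 MCF 10A cells/well; compound pin-transferred; 48 hr, 37 C, 5% CO2; Hoechst 40 min; imaged 405/500-530 nm. Hits = more high-intensity nuclei.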

[4] = target: Ubiquitin carboxyl-terminal hydrolase 2 (Homo sapiens) (UniProt O75604); experiment: qHTS Validation Assay for Inhibitors of Ubiquitin-specific Protease USP2a Using CHOP2 as the Reporter (AID 463106); note: potency is the fitted concentration of half-maximal effect
In short: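 Inhibition is expressed relative to NEM as the full-inhibition control, with concentration-response curves classed by fit quality, magnitude and activity. Enzyme (USP2 core, 10nM) meets 25nM Ub-CHOP2 after compound preincubation; readings are taken at 60min.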

[5] = target: Tumor susceptibility gene 101 protein (Homo sapiens) (UniProt Q99816); experiment: qHTS Validation Assay for Iinhibitors of HIV-1 Budding by Blocking the Interaction of PTAP/TSG101 (AID 485342; calls by dose curve)
Chain of Tumor susceptibility gene 101 protein (Homo sapiens) (Q99816 whole entry, looked up, the tested form may be a part): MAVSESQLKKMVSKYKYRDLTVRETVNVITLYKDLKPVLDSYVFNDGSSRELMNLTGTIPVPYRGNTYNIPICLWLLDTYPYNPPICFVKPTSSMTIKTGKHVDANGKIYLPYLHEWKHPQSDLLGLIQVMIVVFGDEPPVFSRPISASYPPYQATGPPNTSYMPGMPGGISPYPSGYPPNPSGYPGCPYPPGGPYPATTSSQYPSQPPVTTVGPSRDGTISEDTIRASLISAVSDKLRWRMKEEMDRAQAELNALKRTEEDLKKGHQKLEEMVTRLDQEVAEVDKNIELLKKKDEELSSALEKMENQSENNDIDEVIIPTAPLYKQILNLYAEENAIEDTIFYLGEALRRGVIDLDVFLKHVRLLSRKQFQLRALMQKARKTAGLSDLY
In short: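 FP read-out: FITC-PTAP peptide, 50 nM final, binding Tsg101 binding domain, 10 uM final; 20 min r.t.; 10 mM HEPES pH 7.5, 0.15 M NaCl, 0.01% Tween 20, 3 mM EDTA, 0.1 mM TCEP.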

[6] = target: Beta-2 adrenergic receptor (Homo sapiens) (UniProt P07550); experiment: qHTS validation assay of beta-arrestin-biased ligands of beta2-adrenergic receptor (AID 485366)
In short: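 Compound series up to 46 microM applied to beta2-AR/beta-arrestin Tango cells, 18 hr, 37 degrees C, 5% CO2. Read-out: tTA-driven luciferase luminescence, converted to %Activity; concentration-response curves assigned curve classes.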

[7] = Quantitative high throughput screen for delayed death inhibitors of the malarial parasite plastid, 48 hour incubation (AID 488752); note: nearly all actives have a fitted effect of over 65% in size; note: potency is the fitted concentration of half-maximal effect
In short: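 Luciferase-expressing P. falciparum in RBCs, 2% Hct, 0.1% parasitemia final; RPMI 1640 + 0.5% Albumax; 48 h, 37 C, 5% CO2; luminescence readout, signal drop = growth inhibition.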

[8] = target: Thioredoxin reductase 1, cytoplasmic (Rattus norvegicus) (UniProt O89049); experiment: qHTS Assay for Substrates of Mammalian Selenoprotein Thioredoxin Reductase 1 (TrxR1) (AID 488772);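 note: series mostly up to about 57 µM; a drop in NADPH fluorescence below the no-compound background marks a TrxR1 substrate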
In short: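 In this dual-purpose format, potential substrates are identified from the first fluorescence read after selenite addition, not from the 8-minute delta. Rat enzyme is preincubated with NADPH and then with compound at ~22 deg C.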

[9] = target: Thioredoxin reductase 1, cytoplasmic (Rattus norvegicus) (UniProt O89049); experiment: qHTS Assay for Inhibitors of Mammalian Selenoprotein Thioredoxin Reductase 1 (TrxR1) (AID 488773); conditions: Potency: inhibition; note: nearly all actives have a fitted effect of over 40% in size; note: potency is the fitted concentration of half-maximal effect
In short: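 Inhibition is scored from the loss of NADPH fluorescence between first and last reads of an 8-min kinetic run. Selenite (400 uM) was the substrate, added after 15 min compound preincubation at room temperature.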

[10] = target: Flap endonuclease 1 (Homo sapiens) (UniProt P39748); experiment: qHTS Validation Assay for the Inhibitors of Human Flap endonuclease 1 (FEN1) (AID 488816); note: potency is the fitted concentration of half-maximal effect
Chain of Flap endonuclease 1 (Homo sapiens) (P39748 whole entry, looked up): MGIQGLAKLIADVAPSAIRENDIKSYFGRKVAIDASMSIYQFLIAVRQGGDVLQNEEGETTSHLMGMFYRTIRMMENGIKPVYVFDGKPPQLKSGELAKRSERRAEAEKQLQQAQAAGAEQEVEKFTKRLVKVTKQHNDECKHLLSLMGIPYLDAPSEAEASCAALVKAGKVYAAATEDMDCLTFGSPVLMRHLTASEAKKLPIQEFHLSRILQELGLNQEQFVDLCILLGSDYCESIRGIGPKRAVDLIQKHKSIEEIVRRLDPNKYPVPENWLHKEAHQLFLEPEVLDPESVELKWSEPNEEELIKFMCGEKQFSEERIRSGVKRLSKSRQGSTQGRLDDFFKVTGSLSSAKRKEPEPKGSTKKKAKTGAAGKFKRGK
In short: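 Steps: add FEN1 (10 nM reagent) or buffer only; pin compounds; hold 15 min at room temperature; start with substrate, 50 nM final; read at 0 and 15 min; correct, normalize and fit a four-parameter Hill curve.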

[11] = target: M-phase phosphoprotein 8 (Homo sapiens) (UniProt Q99549); experiment: qHTS Validation Assay for Inhibitors for MPP8 Chromodomain Interactions with Methylated Histone Tails (AID 488949); note: nearly all actives have a fitted effect of over 55% in size; note: potency is the fitted concentration of half-maximal effect
Chain of M-phase phosphoprotein 8 (Homo sapiens) (Q99549 whole entry, looked up): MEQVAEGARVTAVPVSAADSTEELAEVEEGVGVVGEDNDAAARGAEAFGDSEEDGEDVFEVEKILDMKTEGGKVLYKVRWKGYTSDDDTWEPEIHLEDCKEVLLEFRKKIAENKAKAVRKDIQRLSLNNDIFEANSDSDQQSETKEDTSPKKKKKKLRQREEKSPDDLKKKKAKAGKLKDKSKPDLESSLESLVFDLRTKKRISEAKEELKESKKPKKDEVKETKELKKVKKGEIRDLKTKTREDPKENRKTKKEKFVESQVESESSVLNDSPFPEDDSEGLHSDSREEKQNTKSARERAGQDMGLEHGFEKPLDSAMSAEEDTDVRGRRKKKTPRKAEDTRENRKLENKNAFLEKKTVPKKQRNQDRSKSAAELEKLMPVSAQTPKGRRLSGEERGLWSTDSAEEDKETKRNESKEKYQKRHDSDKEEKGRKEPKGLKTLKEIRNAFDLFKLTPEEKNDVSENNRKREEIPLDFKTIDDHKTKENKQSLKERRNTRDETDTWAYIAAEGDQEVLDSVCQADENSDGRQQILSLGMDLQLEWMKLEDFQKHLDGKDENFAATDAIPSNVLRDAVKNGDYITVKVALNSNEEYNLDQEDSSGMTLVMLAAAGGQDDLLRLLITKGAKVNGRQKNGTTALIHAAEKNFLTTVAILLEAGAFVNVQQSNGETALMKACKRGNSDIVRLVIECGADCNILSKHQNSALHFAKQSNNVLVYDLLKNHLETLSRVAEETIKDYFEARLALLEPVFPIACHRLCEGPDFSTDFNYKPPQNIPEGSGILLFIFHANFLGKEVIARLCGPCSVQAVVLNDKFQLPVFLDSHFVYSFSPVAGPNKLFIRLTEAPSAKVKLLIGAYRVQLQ
In short: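 AlphaScreen read-out: streptavidin donor and nickel chelate acceptor beads (final 10 ug/mL), 30 min in the dark at RT. Complex of 50 nM MPP8 and 50 nM b-H3(1-18)K9me3 peptide had been exposed to compounds for 30 min beforehand.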

[12] = target: Chromobox protein homolog 1 (Homo sapiens) (UniProt P83916); experiment: qHTS Validation Assay for Inhibitors of HP1-beta Chromodomain Interactions with Methylated Histone Tails (AID 488953); note: nearly all actives have a fitted effect of over 50% in size; note: potency is the fitted concentration of half-maximal effect
Chain of Chromobox protein homolog 1 (Homo sapiens) (P83916 whole entry, looked up): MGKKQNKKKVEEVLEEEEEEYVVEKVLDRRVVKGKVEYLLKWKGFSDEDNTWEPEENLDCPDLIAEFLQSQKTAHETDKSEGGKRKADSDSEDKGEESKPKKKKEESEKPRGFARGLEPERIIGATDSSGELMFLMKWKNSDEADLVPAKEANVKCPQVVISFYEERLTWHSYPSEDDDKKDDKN
In short: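 AlphaScreen proximity readout: streptavidin donor and Ni-chelate acceptor beads, 10 ug/mL final, 30 min dark, RT. Complex of 50 nM HP1-beta and 50 nM b-H3(1-18)K9me3 formed 30 min, then compound-treated 30 min; PBS pH 7.4/0.01% Tween-20.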

[13] = target: Methanococcus maripaludis chaperonin (MmCpn) (UniProt Q6LX38); experiment: High-Throughput Screening for Modulators of Cytosolic Chaperonin Activity: MmCpn Primary Screen (AID 488978);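 note: 50 nM MmCpn enzyme hydrolysing 30 µM ATP at 37 °C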
In short: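 ADP formation read by HTRF Transcreener, 665/590 nm emission after 320 nm excitation. Enzyme: archaeal chaperonin at 50 nM final; substrate ATP 30 uM final; 10 min, 37C, after 5 min compound preincubation at RT.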

[14] = target: Transient receptor potential cation channel subfamily V member 1 (Homo sapiens) (UniProt Q8NER1); experiment: HTS Assay for Compounds that Act as Enhancers of the Vanilloid Receptor 1 (AID 488979)
Chain of Transient receptor potential cation channel subfamily V member 1 (Homo sapiens) (Q8NER1 whole entry, looked up): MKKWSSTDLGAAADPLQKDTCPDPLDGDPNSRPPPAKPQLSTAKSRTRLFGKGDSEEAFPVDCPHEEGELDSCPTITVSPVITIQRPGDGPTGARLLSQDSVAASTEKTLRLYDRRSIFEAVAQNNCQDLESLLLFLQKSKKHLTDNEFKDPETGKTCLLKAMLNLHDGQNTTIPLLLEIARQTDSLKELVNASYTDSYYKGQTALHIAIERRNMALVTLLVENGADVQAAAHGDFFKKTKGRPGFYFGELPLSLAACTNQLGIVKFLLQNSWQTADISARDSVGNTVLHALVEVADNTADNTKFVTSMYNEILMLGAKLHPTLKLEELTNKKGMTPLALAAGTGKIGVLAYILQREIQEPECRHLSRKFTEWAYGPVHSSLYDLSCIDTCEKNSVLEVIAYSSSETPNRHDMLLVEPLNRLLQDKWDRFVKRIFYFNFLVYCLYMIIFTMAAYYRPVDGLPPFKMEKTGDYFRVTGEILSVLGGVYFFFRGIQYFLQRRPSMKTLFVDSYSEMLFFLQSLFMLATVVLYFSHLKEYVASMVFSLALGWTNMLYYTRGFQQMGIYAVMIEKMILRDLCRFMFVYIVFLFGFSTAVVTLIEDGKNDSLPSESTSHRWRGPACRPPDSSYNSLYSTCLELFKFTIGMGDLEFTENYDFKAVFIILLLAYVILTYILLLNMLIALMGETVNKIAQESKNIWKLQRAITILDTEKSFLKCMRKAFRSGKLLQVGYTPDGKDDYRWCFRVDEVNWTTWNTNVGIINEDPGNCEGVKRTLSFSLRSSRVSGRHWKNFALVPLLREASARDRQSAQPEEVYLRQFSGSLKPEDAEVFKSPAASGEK
In short: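 TRPV1-expressing cells loaded with Fluo-8 calcium dye; compounds added and calcium influx read kinetically for 3 min (agonist phase), then capsaicin at EC20 added and read 2 min more for enhancement. Fluorescence ex 480/em 520 nm.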

[15] = target: Thyrotropin receptor (Homo sapiens) (UniProt P16473); experiment: qHTS Assay for Antagonists of the Thyroid Stimulating Hormone Receptor (AID 488980); note: series mostly up to about 58 µM
Chain of Thyrotropin receptor (Homo sapiens) (P16473 whole entry, looked up): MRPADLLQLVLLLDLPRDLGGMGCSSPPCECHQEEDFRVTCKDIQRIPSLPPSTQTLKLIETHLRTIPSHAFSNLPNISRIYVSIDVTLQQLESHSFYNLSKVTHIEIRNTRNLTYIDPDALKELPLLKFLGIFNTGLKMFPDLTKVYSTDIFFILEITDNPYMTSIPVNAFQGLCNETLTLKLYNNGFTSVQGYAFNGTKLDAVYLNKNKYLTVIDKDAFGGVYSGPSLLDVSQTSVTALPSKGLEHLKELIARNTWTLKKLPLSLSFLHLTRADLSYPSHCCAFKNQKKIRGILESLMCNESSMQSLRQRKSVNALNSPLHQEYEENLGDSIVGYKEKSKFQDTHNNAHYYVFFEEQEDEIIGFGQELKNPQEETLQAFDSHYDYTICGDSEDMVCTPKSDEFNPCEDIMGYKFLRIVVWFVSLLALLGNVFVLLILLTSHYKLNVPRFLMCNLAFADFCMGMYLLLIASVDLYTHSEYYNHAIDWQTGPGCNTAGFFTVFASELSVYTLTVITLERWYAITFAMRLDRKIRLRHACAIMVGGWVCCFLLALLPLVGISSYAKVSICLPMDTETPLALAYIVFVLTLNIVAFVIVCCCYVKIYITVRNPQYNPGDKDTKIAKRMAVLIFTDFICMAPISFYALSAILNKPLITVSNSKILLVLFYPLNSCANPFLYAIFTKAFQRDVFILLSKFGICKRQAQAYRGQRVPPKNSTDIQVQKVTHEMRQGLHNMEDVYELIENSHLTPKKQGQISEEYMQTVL
In short: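 TSHR-HEK293 cells; 70 uM RO 20-1724 PDE inhibitor; compound + EC80 TSH (4 nM final); anti-cAMP cryptate antibody/cAMP-d2 in lysis buffer, 30 min RT; HTRF 665/620 nm read.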

[16] = target: D(1A) dopamine receptor (Homo sapiens) (UniProt P21728); experiment: HTS Assay for Allosteric Agonists of the Human D1 Dopamine Receptor: Primary Screen for Agonists (AID 488981)
In short: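 Tetracycline-induced HEK293 T-REx cells force-coupled to calcium signalling were incubated overnight at 30 C and dye-loaded at room temperature. Calcium flux over 180 s after compound addition flagged agonists; a further 180 s read after EC20 dopamine flagged potentiators.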

[17] = target: DNA polymerase III PolC-type (Bacillus subtilis (strain 168)) (UniProt P13267); experiment: qHTS Validation Assay for the Inhibitors of DNA Replication in Gram-Positive Bacteria (AID 485295);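 note: reconstituted holoenzyme with PolC plus beta clamp SSB and primase; PicoGreen fluorescence of double-stranded DNA made on primed circular M13 template; series mostly up to about 57 µM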
Chain of DNA polymerase III PolC-type (Bacillus subtilis (strain 168)) (P13267 whole entry, looked up): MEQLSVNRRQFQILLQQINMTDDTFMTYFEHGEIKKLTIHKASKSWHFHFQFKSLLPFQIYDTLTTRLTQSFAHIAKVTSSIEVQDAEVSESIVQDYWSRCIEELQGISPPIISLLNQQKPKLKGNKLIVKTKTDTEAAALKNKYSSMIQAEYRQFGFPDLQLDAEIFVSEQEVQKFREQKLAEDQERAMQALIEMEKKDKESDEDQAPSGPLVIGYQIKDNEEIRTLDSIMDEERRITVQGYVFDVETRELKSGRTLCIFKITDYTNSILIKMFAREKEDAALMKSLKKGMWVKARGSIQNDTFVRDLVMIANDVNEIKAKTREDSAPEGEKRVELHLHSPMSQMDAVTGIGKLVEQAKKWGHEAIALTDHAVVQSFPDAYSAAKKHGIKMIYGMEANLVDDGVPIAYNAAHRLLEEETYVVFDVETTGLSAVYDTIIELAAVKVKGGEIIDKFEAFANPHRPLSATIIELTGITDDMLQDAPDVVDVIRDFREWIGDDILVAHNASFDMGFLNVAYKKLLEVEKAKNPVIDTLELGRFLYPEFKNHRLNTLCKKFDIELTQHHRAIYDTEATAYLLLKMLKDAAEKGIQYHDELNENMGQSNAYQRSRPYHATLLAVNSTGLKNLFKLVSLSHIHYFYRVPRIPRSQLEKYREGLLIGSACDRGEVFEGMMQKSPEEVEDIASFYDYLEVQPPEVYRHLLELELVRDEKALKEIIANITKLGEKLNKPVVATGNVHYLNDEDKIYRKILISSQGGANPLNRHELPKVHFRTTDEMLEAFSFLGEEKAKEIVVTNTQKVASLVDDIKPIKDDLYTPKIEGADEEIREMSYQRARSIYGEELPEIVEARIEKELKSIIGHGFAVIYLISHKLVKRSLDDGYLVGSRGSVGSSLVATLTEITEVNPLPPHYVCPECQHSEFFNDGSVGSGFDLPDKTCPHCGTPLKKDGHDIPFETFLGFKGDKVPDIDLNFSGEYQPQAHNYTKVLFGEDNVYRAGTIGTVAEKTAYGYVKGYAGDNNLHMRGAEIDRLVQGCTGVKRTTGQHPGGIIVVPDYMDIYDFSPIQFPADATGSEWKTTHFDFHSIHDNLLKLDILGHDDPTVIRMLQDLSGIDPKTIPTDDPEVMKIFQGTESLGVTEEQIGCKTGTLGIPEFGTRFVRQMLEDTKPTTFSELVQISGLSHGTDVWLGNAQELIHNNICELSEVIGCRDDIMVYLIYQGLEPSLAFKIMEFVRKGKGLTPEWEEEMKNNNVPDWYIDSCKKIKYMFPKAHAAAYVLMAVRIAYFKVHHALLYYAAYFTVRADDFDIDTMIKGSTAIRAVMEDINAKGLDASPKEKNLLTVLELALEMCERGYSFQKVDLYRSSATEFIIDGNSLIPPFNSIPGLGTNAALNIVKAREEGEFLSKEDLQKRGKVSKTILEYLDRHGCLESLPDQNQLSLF
In short: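 PicoGreen fluorescence (ex 480–485/em 535–540 nm) reports dsDNA synthesized on ssM13Gori template with dNTPs/NTPs. Enzyme: holoenzyme rebuilt from purified PolC, beta subunit, SSB and primase. Compound preincubated before substrate addition; RT throughout.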

[18] = Quantitative high throughput screen for delayed death inhibitors of the malarial parasite plastid, 96 hour incubation (AID 488745); note: nearly all actives have a fitted effect of over 70% in size; note: potency is the fitted concentration of half-maximal effect
In short: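 Luciferase-expressing P. falciparum, infected RBCs 2% Hct/0.1% parasitemia (final); 96 h cpd exposure, 37 C, 5% CO2; RPMI 1640 + 0.5% Albumax, bicarbonate, gentamycin. Readout: luminescence loss = growth inhibition.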

[19] = target: ATP-dependent 6-phosphofructokinase (Trypanosoma brucei brucei) (UniProt O15648); experiment: qHTS Validation Assay to Find Inhibitors of T. brucei phosphofructokinase (AID 485368); note: potency is the fitted concentration of half-maximal effect
In short: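 qHTS format, up to 57 uM. PFK 1.25 nM; F6P 0.5 mM; ATP 0.1 mM; 5 mM MgCl2, 0.01% Tween20, 0.1% BSA; 0.1 M TEA pH 8.0; 45 min RT; ADP-Glo readout; no-enzyme control = full inhibition.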

[20] = qHTS Validation Assay to Find Inhibitors of Chronic Active B-Cell Receptor Signaling (AID 485345; active = well fitted curve in the direction sought with a large enough effect in the main read-out, with a control signal flat, not every such curve was filed as active)
In short: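 TMD8 ABC-DLBCL cells with dox-inducible green luciferase–IκBα fusion and red native luciferase; compounds 46 uM–3 nM, 4 h at 37C with doxycycline in 0.5% FBS IMDM. Green/red ratio normalized to basal and 10 uM MG-132.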

Row | Structure (SMILES) | Potency [1] | Potency [2] | Potency [3] | Potency [4] | outcome [5] | outcome [6] | Potency [7] | Potency [8] | Potency [9] | Potency [10] | Potency [11] | Potency [12] | outcome [13] | outcome [14] | outcome [15] | Potency [16] | Potency [17] | Potency [18] | Potency [19] | outcome [20]
1 | CN(C)c1nc(N)c(C(=O)N=C(N)N)nc1Cl | inactive | inactive | inactive | inactive | inactive | inactive | inactive | inactive | inactive | inactive | inactive | inactive | inactive | inactive | inactive | inactive |  |  |  | 
2 | CC(C)(C)c1ccc(S(=O)(=O)/C=C/C#N)cc1 | inactive | inactive | 1120 nM (active) | inactive | inactive | inactive |  | inactive | 377 nM (active) | inactive | 20 µM (active) and inactive | 44700 nM (active) | inactive |  | inactive |  | inactive |  |  | 
3 | CC(=O)N[C@H](C(=O)O)C(C)(C)SN=O | inactive | inactive | inactive | inactive | inactive | inactive | inactive | inactive | inactive | inactive |  | inactive | inactive | inactive | inactive |  |  | inactive |  | 
4 | CCN1/C(=C/C(C)=O)Sc2ccc(OC)cc21 | inactive | inactive | inactive | inactive | inactive | inactive | inactive |  | inactive |  | inactive |  | inactive | inactive | inactive | inactive |  | inactive | inactive | 
5 | COc1cc2c(CCNC(C)=O)c[nH]c2cc1Cl | inactive | inactive | inactive | inactive | inactive | inactive | inactive | inactive | inactive |  | inactive | inactive | inactive | inactive | inactive | inactive |  | inactive |  | inactive
6 | OC[C@H]1O[C@@H](n2cnc3c(NC4CCCCC4)ncnc32)[C@H](O)[C@@H]1O | inactive | inactive | inactive | inactive | inactive | inactive | inactive | inactive | inactive | inactive |  | inactive | inactive | inactive | inactive | inactive | inactive | inactive |  | 
7 | NC(=O)C(=O)O | inactive | inactive | inactive | inactive | inactive | inactive | inactive | inactive | inactive | inactive |  | inactive | inactive | inactive | inactive | inactive |  | inactive | inactive | inactive
8 | N#C/C(=C\c1ccc(O)c(O)c1)C(=O)c1ccc(O)c(O)c1 | inactive | inactive | inactive | 1170 nM (active) | inactive | inactive | inactive | inactive |  | 752 nM (active) | 1.41 µM (active) and 2.99 µM (active) | 501 nM (active) | inactive | inactive | inactive | inactive |  |  | 675 nM (active) | inactive
9 | O=c1[nH]c2cc([N+](=O)[O-])c([N+](=O)[O-])cc2[nH]c1=O | inactive | inactive | inactive | inactive | inactive | inactive |  | inactive | inactive |  | inactive | inactive | inactive | inactive | inactive | inactive |  | inactive | inactive | inactive
10 | Fc1ccc(C(OCCCc2cnc[nH]2)c2ccc(F)cc2)cc1 | inactive | inactive | inactive | inactive | inactive | inactive | 6570 nM (active) | inactive | inactive | inactive |  | 39800 nM (active) | inactive | inactive | inactive | inactive | inactive | 2620 nM (active) |  | 
11 | CC(C)NC[C@H](O)COc1cccc2[nH]ccc12 | inactive | inactive | inactive | inactive | inactive | inactive | inactive | inactive | inactive |  |  |  | inactive | inactive | inactive | inactive |  | inactive |  | inactive
12 | CN(C)CCC(c1ccc(Cl)cc1)c1ccccn1 (stereo not given) | inactive | inactive | inactive | inactive | inactive | inactive | inactive | inactive | inactive | inactive | inactive | inactive | inactive | inactive | inactive |  |  | inactive |  | inactive
